# Publication PMC8384837, “Expanding the binding specificity for RNA recognition by a PUF domain”
# Key:
# Test in all cases: yeast three-hybrid, YBZ-1, SC-Leu-His + 0.5 mM 3-AT, 4 days
# Conditions in all cases: tags: N-Gal4 AD-HA kept; label: inside an RPR1-promoter hybrid RNA with tandem MS2 sites; ssRNA
# PUM1 PUF domain R1-RLQ = PUM1 PUF domain R1-RLQ (Homo sapiens, UniProt Q14671 828-1176, S863R;R864L)
# Procedure, shortened: (§1)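 The interaction score is the log change in how often each variant appears, from input to selection. Frequencies came from PCR-amplified, Illumina-sequenced repeat regions of Pumilio-1 PUF domain libraries grown in strain YBZ-1 (LexA–MS2 coat fusion, HIS3 reporter) alongside matching RNA elements. Input plates were SC-Leu and selection plates were SC-Leu-His + 0.5 mM 3-AT, each for four days, and the log2 calculation used a pseudocount of 1 where a variant was absent.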
# PUM1 PUF domain R7-GIR = PUM1 PUF domain R7-GIR (Homo sapiens, UniProt Q14671 828-1176, S1079G;N1080I;E1083R)
# Procedure, shortened: as §1
# PUM1 PUF domain R4-PHA = PUM1 PUF domain R4-PHA (Homo sapiens, UniProt Q14671 828-1176, N971P;Q975A)
# Procedure, shortened: as §1
# PUM1 PUF domain R3-YYG = PUM1 PUF domain R3-YYG (Homo sapiens, UniProt Q14671 828-1176, C935Y;R936Y;Q939G)
# Procedure, shortened: as §1
# PUM1 PUF domain R5-FRG = PUM1 PUF domain R5-FRG (Homo sapiens, UniProt Q14671 828-1176, C1007F;Q1011G)
# Procedure, shortened: as §1
# PUM1 PUF domain R5-RKP = PUM1 PUF domain R5-RKP (Homo sapiens, UniProt Q14671 828-1176, C1007R;R1008K;Q1011P)
# Procedure, shortened: as §1
# PUM1 PUF domain R5-RRG = PUM1 PUF domain R5-RRG (Homo sapiens, UniProt Q14671 828-1176, C1007R;Q1011G)
# Procedure, shortened: as §1
# PUM1 PUF domain R5-RCK = PUM1 PUF domain R5-RCK (Homo sapiens, UniProt Q14671 828-1176, C1007R;R1008C;Q1011K)
# Procedure, shortened: as §1
# PUM1 PUF domain R5-SHL = PUM1 PUF domain R5-SHL (Homo sapiens, UniProt Q14671 828-1176, C1007S;R1008H;Q1011L)
# Procedure, shortened: as §1
# PUM1 PUF domain R2-LFI = PUM1 PUF domain R2-LFI (Homo sapiens, UniProt Q14671 828-1176, N899L;Y900F;Q903I)
# Procedure, shortened: as §1
# PUM1 PUF domain R3-GYH = PUM1 PUF domain R3-GYH (Homo sapiens, UniProt Q14671 828-1176, C935G;R936Y;Q939H)
# Procedure, shortened: as §1
sequence,measurement,setting,value
GGCUAGAACUAGUGGAUCCCCCGGCGCCCGGCGGCUCGAGCCCGGGUAAGUGUAAAUCGUCUGCAUGCCGCCGGGCGCCAUGCCUGCAGGUCGACUCUAGAAAACAUG,binding signal,PUM1 PUF domain R1-RLQ,5.58 log2 enrichment (interaction score)
GGCUAGAACUAGUGGAUCCCCCGGCGCCCGGCGGCUCGAGCCCGGGUAAGUUUAAAUAGUCUGCAUGCCGCCGGGCGCCAUGCCUGCAGGUCGACUCUAGAAAACAUG,binding signal,PUM1 PUF domain R7-GIR,3.02 log2 enrichment (interaction score)
GGCUAGAACUAGUGGAUCCCCCGGCGCCCGGCGGCUCGAGCCCGGGUAAGUGUAUAUAGUCUGCAUGCCGCCGGGCGCCAUGCCUGCAGGUCGACUCUAGAAAACAUG,binding signal,PUM1 PUF domain R4-PHA,6.34 log2 enrichment (interaction score)
GGCUAGAACUAGUGGAUCCCCCGGCGCCCGGCGGCUCGAGCCCGGGUAAGUGUAAGUAGUCUGCAUGCCGCCGGGCGCCAUGCCUGCAGGUCGACUCUAGAAAACAUG,binding signal,PUM1 PUF domain R3-YYG,6.37 log2 enrichment (interaction score)
GGCUAGAACUAGUGGAUCCCCCGGCGCCCGGCGGCUCGAGCCCGGGUAAGUGUCAAUAGUCUGCAUGCCGCCGGGCGCCAUGCCUGCAGGUCGACUCUAGAAAACAUG,binding signal,PUM1 PUF domain R5-FRG,2.42 log2 enrichment (interaction score)
same,binding signal,PUM1 PUF domain R5-RKP,3.3 log2 enrichment (interaction score)
same,binding signal,PUM1 PUF domain R5-RRG,4.19 log2 enrichment (interaction score)
same,binding signal,PUM1 PUF domain R5-RCK,4.05 log2 enrichment (interaction score)
same,binding signal,PUM1 PUF domain R5-SHL,0.12 log2 enrichment (interaction score)
GGCUAGAACUAGUGGAUCCCCCGGCGCCCGGCGGCUCGAGCCCGGGUAAGUGUAAAUGGUCUGCAUGCCGCCGGGCGCCAUGCCUGCAGGUCGACUCUAGAAAACAUG,binding signal,PUM1 PUF domain R1-RLQ,2.26 log2 enrichment (interaction score)
GGCUAGAACUAGUGGAUCCCCCGGCGCCCGGCGGCUCGAGCCCGGGUAAGUGUAAAAAGUCUGCAUGCCGCCGGGCGCCAUGCCUGCAGGUCGACUCUAGAAAACAUG,binding signal,PUM1 PUF domain R2-LFI,4.64 log2 enrichment (interaction score)
GGCUAGAACUAGUGGAUCCCCCGGCGCCCGGCGGCUCGAGCCCGGGUAAGUGUAAUUAGUCUGCAUGCCGCCGGGCGCCAUGCCUGCAGGUCGACUCUAGAAAACAUG,binding signal,PUM1 PUF domain R3-GYH,2.58 log2 enrichment (interaction score)
